USP2a inh: USP2a (human) protease inhibition; 330,000 compounds, 0.01% hits; AID 463254; Potency, µM (series often up to 38.3 µM), for inactives: top-dose activity change, negative = inhibition, most hits filed as inhibitors; USP2 core, Ub-CHOP2 coupled fluorogenic reporter, 485/531; O75604;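 further: potency means the concentration at half of the fitted maximal effect; plate controls were DMSO wells for no effect and full inhibition by NEM control for full effect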
Target sequence (O75604 whole entry, looked up): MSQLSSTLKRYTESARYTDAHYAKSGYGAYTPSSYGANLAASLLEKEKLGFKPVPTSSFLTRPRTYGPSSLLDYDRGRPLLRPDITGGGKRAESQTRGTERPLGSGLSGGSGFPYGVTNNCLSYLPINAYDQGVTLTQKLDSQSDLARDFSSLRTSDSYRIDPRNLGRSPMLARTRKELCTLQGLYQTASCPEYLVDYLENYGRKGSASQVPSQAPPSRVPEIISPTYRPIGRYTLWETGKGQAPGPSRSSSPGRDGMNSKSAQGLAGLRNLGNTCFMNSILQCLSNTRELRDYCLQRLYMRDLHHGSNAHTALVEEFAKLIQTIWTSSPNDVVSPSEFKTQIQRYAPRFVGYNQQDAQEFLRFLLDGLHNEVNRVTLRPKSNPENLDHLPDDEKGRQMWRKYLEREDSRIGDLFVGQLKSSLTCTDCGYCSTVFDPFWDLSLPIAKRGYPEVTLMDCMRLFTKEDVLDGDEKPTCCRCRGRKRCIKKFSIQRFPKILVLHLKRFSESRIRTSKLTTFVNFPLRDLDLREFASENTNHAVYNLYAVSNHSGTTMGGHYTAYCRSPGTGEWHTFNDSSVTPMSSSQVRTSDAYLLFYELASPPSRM
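Deubiquitinase activity read as fluorescence (485/531 nm) after Ub-CHOP2 cleavage activates the enterokinase reporter on its substrate; USP2 core 10nM, Ub-CHOP2 and substrate 25nM each, 30min compound preincubation then 60min RT; data normalized to NEM, curves fitted.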
IL1B secr inh: inflammasome signaling inhibition, IL-1 beta readout; THP-1 LPS/ATP IL-1B secretion, AlphaLISA, 16 h; hits give low values; 360,000 compounds, 4.7% hits; activity change, % at 57.5 µM; AID 743279; in the data active means activity change below about -50%; inconclusive means mostly about -30% to -49%; further: on the % scale 0 is the no-effect control and ±100 the full control effect
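Secreted IL-1B measured by AlphaLISA bead assay after 16 h compound exposure of THP-1 cells; compounds (final up to 57.5 uM) added 1 h before LPS (250 ng/mL) and ATP (1.25 mM) stimulation; lower signal means less secretion.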
USP1 inh: inhibitors of human USP1/UAF1 deubiquitinase | Potency, µM (series often up to 57.1 µM), without a hit: at the highest dose activity change, negative = inhibition, usual class: inhibitors | recombinant USP1/UAF1, Ub-Rhodamine cleavage fluorescence | AID 743255 | 390,000 compounds, 0.23% hits | O94782; further: potency means the concentration at half of the fitted maximal effect; on the % scale 0 is the no-effect control and ±100 the full control effect; nearly all actives have a fitted effect of over 60% in size
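In this screen, compounds sit with the deubiquitinase complex (1nM) for 15 min at room temperature before Ub-Rho is added at 150nM final. Fluorescence rise is then followed for 6 reads every 60 seconds.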
S2 tox: viability counter-screen for ATXN expression inhibitors. S2 cells (HEK-293 line with an ATXN2-luciferase reporter) viability, CellTiter-Fluor protease fluorescence, 24 h. Potency, µM (top dose mostly 56.7 µM), hits mostly cytotoxic. 400,000 compounds, 0.49% hits. AID 651635; further: potency means the concentration at half of the fitted maximal effect; nearly all actives have a fitted effect of over 40% in size
ATXN2 expr inh: inhibitors of ATXN2 expression; Potency, µM (doses to about 57 µM), for inactives: top-dose activity change, negative = inhibition, usual class: inhibitors; 360,000 compounds, 0.72% hits; HEK-293 ATXN2-luciferase reporter, luminescence, 24 h; AID 1745845; further: potency means the concentration at half of the fitted maximal effect; on the % scale 0 is the no-effect control and ±100 the full control effect; nearly all actives have a fitted effect of over 55% in size
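ATXN2-luciferase reporter cells (luciferase flanked by upstream and downstream ATXN2 gene portions) were treated 24 h at 37 °C with compounds at up to 57 uM. SteadyGlo luminescence gave expression; GF-AFC fluorescence gave viability.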
* marks the source's active call; other numbers are inactive results; i = inactive; ? = inconclusive; / = no result shown; [ ] = another dose, or the depositor's remark. In the library only some 4.8% were active in any assay of this set; here they are far more common. Unless noted, the call rests on the fitted dose curve; in most records, active means well fitted curve in the direction sought with a large enough effect; inconclusive means small, poorly fitted or top-dose-only effect, or another doubt; inactive means no such curve, though single readings can be large; an effect the other way counts as inactive or inconclusive.

SMILES	USP2a inh	IL1B secr inh	USP1 inh	S2 tox	ATXN2 expr inh
Cc1cc(N2CCOCC2)nc2ccc(NC(=S)NCCC(C)C)cc12	-8%	-50*	-12%	i	-27%
O=C(Nc1ccc(CN2CCOCC2)cc1)c1ccc(Br)o1	-10%	-7	1%	i	/
CN(C)S(=O)(=O)c1cccc(NC(=O)c2ccc(-n3cncn3)c([N+](=O)[O-])c2)c1	0%	5	-21%	?	-7%
CO/N=C/c1ccc(N2CCN(C(=O)c3ccc(F)cc3)CC2)c([N+](=O)[O-])c1	-4%	-8	-12%	i	-19%
O=C(NCc1ccco1)c1ccc2c(c1)N(Cc1c(F)cccc1Cl)C(=O)c1ccccc1S2	/	/	-23%	i	10%
CNC(=O)[C@@H]1C[C@H](Sc2nc3ccccc3[nH]2)CN1Cc1cccc(C(F)(F)F)c1	/	/	/	i	/
CC(=O)c1ccc(-c2cc(F)cc3c2OC(CNC(=O)Cc2cn4ccsc4n2)C3)s1 (centres undefined)	/	/	/	i	/
COc1ccc(C(=O)/C=C/c2ccc(N3CCCCC3)c([N+](=O)[O-])c2)c(OC)c1	1%	?	-7%	?	?
O=C1C=C(O)c2c(O)cc(O)c(O)c2C1=O	/	-1	-23%	?	-26%
Cc1cnc(C)c(-c2cc(F)cc3c2OC(CNC(=O)C2CCOC2)C3)n1 (centres undefined)	/	/	/	i	/
Cc1[nH]nc(-c2ccc(O)cc2O)c1-c1nc2ccccc2s1	12%	-82*	-14%	?	-30%[11.3 µM]
O[C@H]1C[C@H](c2ccc(Cl)cc2)N(Cc2cccs2)C[C@@H]1n1cc(-c2ccc(F)cc2)nn1	/	-25	-26%	/	32µM*
COc1ccccc1N1CCN(C(=S)Nc2ccc3nc(N4CCOCC4)cc(C)c3c2)CC1	-7%	-168*	-19%	i	/
COc1ccc(CNC(=S)Nc2ccc3nc(N4CCN(C)CC4)cc(C)c3c2)cc1	0%	-101*	0%	i	-1%
Cc1ccccc1CN1c2ccccc2-c2nc(SCC(=O)c3ccccc3)ncc2S1(=O)=O	/	/	?	i	1%
O=C(O)c1ccc(N2C(=O)/C(=C\c3ccccc3)N=C2c2ccccc2)cc1	10%	-73*	-22%	i	6%
Cn1c(C(=O)N2CCN(c3ccc([N+](=O)[O-])cc3)CC2)cc2c(=O)[nH]c3ccccc3c21	2%	-54*	-6%	i	-21%
O=C(NOCC(O)CO)c1cc(Br)c(F)c(F)c1Nc1ccc(I)cc1F (centres undefined)	/	/	/	/	-7%
O=C(O)c1ccc(-n2ncc(Cl)c(Cl)c2=O)cc1	/	-102*	12%	?	/
COc1ccc2cc(CNCc3nonc3C)c(N3CCCC(CO)C3)nc2c1 (centres undefined)	/	/	/	i	/
CSCCC(C(=O)Nc1c(C)cccc1C)n1c(-c2ccc(-c3ccccc3)cc2)nc2ccccc21 (centres undefined)	/	-9	/	/	/
Cc1c2cnn(-c3ccccc3)c(=O)c2c(C)n1CC(=O)NCCc1ccc(Cl)cc1	/	/	-17%	i	12%
C[C@H](NC(=O)OC(C)(C)C)C(=O)NCC1CCC(C(=O)N[C@@H](Cc2ccccc2)C(=O)O)CC1 (some centres undefined)	-7%	-2	-22%	i	/
CCOC(=O)CNc1nc(C#N)nc(N2CCOCC2)n1	-1%	-90*	-24%	i	-12%
CCOC(=O)/C(=N/Nc1ccccc1)c1csc(Nc2ccccc2)n1	1%	-1	-22%	?	-3%
SMILES	USP2a inh	IL1B secr inh	USP1 inh	S2 tox	ATXN2 expr inh
CC1CC(C)CN(CCCNC(=O)CN2C(=O)CSc3ccc(S(=O)(=O)N4CCCCC4)cc32)C1 (centres undefined)	3%	-60*	-11%	i	-13%
Cc1ccccc1C(=O)N1CCC(C(=O)NN2C(=O)NC3(CCC(C)CC3)C2=O)CC1 (centres undefined)	4%	18	-7%	i	/
C=C1C(=O)O[C@H]2C[C@]3(C)C([C@@H](OC(=O)/C(C)=C/C)[C@H]12)[C@](C)(O)CC[C@H]3O (some centres undefined)	-2%	-58*	-19%	?	/
COc1ccc(N(C(=O)CCl)C(C(=O)NCCc2ccccc2)c2cccs2)cc1Cl (centres undefined)	3%	-103*	-18%	1.4µM*	1.8µM*
CN1CCN(C2=CC3=CC(=C(C#N)C#N)CCC3CC2)CC1 (centres undefined)	?	-21	i[2.29 µM]	/	-11%
O=C(C#Cc1ccccc1)c1cccc([N+](=O)[O-])c1	-1%	-74*	-27%	/	22µM*
CCOC(=O)COc1cccc2c(=O)n(CC(=O)N3CCC(C)CC3)ccc12	1%	-19	-16%	/	-5%
CSc1cccc(NC(=S)N(CCCN2CCCC2)Cc2cccn2Cc2ccc(Cl)cc2)c1	-2%	?	-21%	/	14µM*
Oc1cccc(C=NNc2ccccn2)c1	/	-87*	-5%	i	43%
C/C(=N\NC(=O)c1cc(Br)ccc1O)c1ccccn1	0%	-81*	-26%	i	?
Cc1ccc(C2(CCNC(C)c3cccs3)CCOC(C(C)C)C2)cc1 (centres undefined)	-1%	-81*	-13%	i	-12%
Cc1nc([N+](=O)[O-])c(SCC(N)=O)n1Cc1ccccc1	0%	-18	-7%	i	/
COC1=C(Nc2ccccc2)C(=O)c2ccccc2C1=O	2%	?	?	?	-19%
CCC1CSC(Nc2ccc(C(=O)/C=C/c3cccc(C)c3)cc2)=N1 (centres undefined)	4%	-87*	?	i	-20%
COc1ccccc1C1CN(CCNC(=O)[C@@H]2CSC(=O)N2)Cc2ccccc2O1 (some centres undefined)	/	/	/	i	/
O=C1SCCN1N=Cc1ccc([N+](=O)[O-])o1	/	9	-24%	i	-36%
Cc1cc(NC(=O)c2ccc(NC(=O)c3cccs3)cc2)no1	0%	-6	-12%	i	14%
Cn1cc(CN2CCC(n3nccc3NC(=O)c3ccccc3Cl)CC2)c2ccccc21	0%	-82*	-9%	?	?
Cc1cccc(C)c1OCC(=O)NCC1(N(C)C)CCCCC1	/	/	-10%	i	-4%
Cc1ccc2ccccc2c1C(O)c1ncc(-c2ccc(F)cc2)[nH]1 (centres undefined)	/	19	/	i	-14%
O=C(NCC1CCCN(Cc2ccc3nonc3c2)C1)c1cccc(C(F)(F)F)c1 (centres undefined)	2%	-59*	1%	?	-19%
Cc1ccc(C)c2[nH]c(=O)c(CN(CC3CCCO3)C(=S)NCc3ccco3)cc12 (centres undefined)	-4%	-77*	-19%	i	15%
